Reference: PMC13494018
Unmarked numbers belong to inactive results. The rule behind the calls is not given here.

B1: d8r1_design_ppi_882_dldesign_0_cycle1_af2pred (protein)
chain: MTPEEAAAEARRIGDGAAAAIAASTDVATAKAIYDRAVTELTALAAAFPEVAHVASAELVKVAKAYIAKGDAL
B2: d8r1_design_ppi_1493_dldesign_0_cycle1_af2pred (protein)
chain: AAESEALRQQAIDLAQKAAEIAADDENAEEVKARIDAAIAHLQAGDYAAAAADLLAAAKLASPEARGYILKALLKAMEAA
B3: d8r1_design_ppi_87_dldesign_0_cycle1_af2pred (protein)
chain: SEEEFERRIAIAAEQLAAMDAALAAIKASGDAAEKQALLAQLRAAGEEMAKALGPAGAAIAEALLAQAEAALAA
B4: d8r1_design_ppi_1124_dldesign_0_cycle1_af2pred (protein)
chain: STATAAANAAAFSSKGAAVVGDKFAPSVESVLERVVELDPAAGLAAAEAVAAAAAAHPAVRAVAEAVAARARAAL
B5: d8r1_design_ppi_167_dldesign_0_cycle1_af2pred (protein)
chain: SKEERYKKAAEWLAETSKKAIALRKANPAVAPLAIKMHGAAAHAAAALVAGDEEKAEEYKKKSEEYLKEAEAAIA
B6: d8r1_design_ppi_1324_dldesign_0_cycle1_af2pred (protein)
chain: AAAKLAALKKEIKALIGAAAAYQIAKDSSKLDEYVAKANKLIALADKDPVAAAKETAKLAEEAGDEETAKKAKEAAKEAKKL
B7: d8r1_design_ppi_509_dldesign_0_cycle1_af2pred (protein)
chain: KDEHFDKMVEYLKKAQEAYNKAVAAAKAGDADAAKAALAKAQEYYDKAIKEAEKYSPEAGAAMKSTKEKSVAIANAAL
B8: d8r1_design_ppi_509_dldesign_0_cycle0_af2pred (protein)
chain: SDEKWAAAAAHMGAAQKAADAAVAAAAAGNTAAAKAAQAEAAAHYDKAAEEAKEYSPEAGAAMKSTREATVALINAKL
B9: d8r1_design_ppi_139_dldesign_0_cycle1_af2pred (protein)
chain: AKLIEELKKEAKAVKELAKKGAPAEELDAAVKKLGEAMTKLAKAMATMSPEEKAKARAALAEAAKAAIEAGEVAEKLRAA
B10: d8r1_design_ppi_1318_dldesign_0_cycle1_af2pred (protein)
chain: SAAAAAAARGEAAVASLTATGAAIVAAAKKDPSEAASMVRAVKNLGQAYANRVPPEYAAKVLAVAATYAAQIAAIM
B11: d8r1_design_ppi_640_dldesign_0_cycle1_af2pred (protein)
chain: SEEEEKKYEELAKAGAAASKAGAVAAKHPDNPEIKKLADEAGKALSEAFTSDVETAKKLAEKVEALAKAAEALAA
B12: d8r1_design_ppi_1429_dldesign_0_cycle1_af2pred (protein)
chain: SSLKREEILRKTAEAMAEATLAKVRELAKEDPERARRALENMRALLALLGPVAAKIGEEAYARGLAIIAEIA
B13: d8r1_design_ppi_1136_dldesign_0_cycle0_af2pred (protein)
chain: SAAAAARARTAAANAAALAKKMLEAGVSPENARALVEAAAARLTPEAGAALRAEGEALVAEYAARREAEAA
B14: d8r1_design_ppi_1447_dldesign_0_cycle1_af2pred (protein)
chain: SEAEDIASFARMATTAAASAAKKDIASAKTLMDAVAKLPGAAAHVTAAGNAAIAAAATVDPARAAELAAYLAARLAAL
B15: d8r1_design_ppi_47_dldesign_0_cycle1_af2pred (protein)
chain: GQAALDAAAKRLDELTKEAEKASPNTGKAVEAIRDGSIRVATALFAAGDAARGRAALENGVAASEKLVEATKS
B16: d8r1_design_ppi_134_dldesign_0_cycle1_af2pred (protein)
chain: AAAEAAREAVRAAAAAAREAAAKMSPSKAKAVESIVERTTRVADELIAAGDYRTAVRAAASAEAAAKTLLEVDK
B17: d8r1_design_ppi_482_dldesign_0_cycle1_af2pred (protein)
chain: SESEEWIKEITDAANQAVALAKAGKTAEAYALLDATAAKAAAKSPSRGALAKGVADAMRVYIDKYAAKKA
B18: d8r1_design_ppi_1481_dldesign_0_cycle1_af2pred (protein)
chain: SSDEDYAALVEGMALASQTYAQARALIAATGAAGGAQARALAQAAAAQLRAAGAKYPSRAAQYDALADGLVRTVTAAAA
B19: d8r1_design_ppi_882_dldesign_0_cycle0_af2pred (protein)
chain: MTPEEAAAAARAIGAAAAAAIAASTDLATAGALADAAFRALVALAAAFPEVAPVASAEMAAVAKAFIAKGDAL
B20: d8r1_design_ppi_43_dldesign_0_cycle1_af2pred (protein)
chain: EEALKKASEALSEAARLAIKNPAYLPAFAATGAAYGKVLEAYKKSPEEAKKAAKELLALYEKEVAAAKAAL
B21: d8r1_design_ppi_1339_dldesign_0_cycle1_af2pred (protein)
chain: AEAWLAEIREIVSRAVEAAQAGDVETLEAAVEEARALAERAPPEVRPAAENAAAFNQLLLELTKERLAEKA
B22: d8r1_design_ppi_869_dldesign_0_cycle0_af2pred (protein)
chain: SEDAQSAVRFAQNTLETAKRKAAEDPARGRQIAANLATAAATAAAKFAGLPEAATLKALQAQAAALAAALA
B23: d8r1_design_ppi_1425_dldesign_0_cycle0_af2pred (protein)
chain: STESREKALKAISEKSKAKAKKLAAEDPAKGLALAKNAAKSFKDWAKADPETKETAEAQAKEHEALAKEIAAAA
B24: d8r1_design_ppi_1470_dldesign_0_cycle1_af2pred (protein)
chain: DAAAQAATALQGAKNALAAADLLEAEGTKGALLAAGSLYIAAGEQLATAYTLLGKPEEGKAVAAELNAKGKALLAAA
B25: d8r1_design_ppi_869_dldesign_0_cycle1_af2pred (protein)
chain: SEEAQAAVRFARNLLEVARLRAEEDPARGRAIAANLEVAARTLAEKHAGLPEAEELRRLAAEAAALAAELA
B26: d8r1_design_ppi_1265_dldesign_0_cycle1_af2pred (protein)
chain: SENEEAAKALTRAAEAAARYLAEKYGELAKEAAKLIAKAAEADAETAVKYLEEAVKLLDEAGKKTGATKETDALKAMAEKAAELKKA
B27: d8r1_design_ppi_286_dldesign_0_cycle1_af2pred (protein)
chain: SNEEKAEDLRFMARAVLGVGATASAAETAAFLNDVAAAAARLDPEAGAAVAAIGAAAAASGDAKAAAKAAAAVLEAAAEEFL
B28: d8r1_design_ppi_310_dldesign_0_cycle0_af2pred (protein)
chain: SRARALASIAALAELAAELAEENPASGAQLGKVVASALAALGLTDEAARVAAASPADLKAVMREVAAAARAAAAALA
B29: d8r1_design_ppi_671_dldesign_0_cycle1_af2pred (protein)
chain: AESYRAAAAAIAQAAADNPAGAADAAAALVAMAKMSSPEKAAAIAEGVEAVAEGAPADVRALLLAAAAEIKAIV
B30: d8r1_design_ppi_994_dldesign_0_cycle1_af2pred (protein)
chain: GKVEELEKKFREELQAAADLIAELRKADPELGKLAAKALAYALANPELGRKLAEEVAAKSPLGAKAAAEILALIETREELLKAEKEA
B31: d8r1_design_ppi_536_dldesign_0_cycle1_af2pred (protein)
chain: NKDKEIAELLLKLAEAAKEDPEKALKIAEEIEKLGNKEFGGALKTLLELAVAEKGKAGENAKAAAIVLSTSRAEDLLAK
B32: d8r1_design_ppi_1102_dldesign_0_cycle1_af2pred (protein)
chain: DAVREAGVAAAQAIKVALDEGDKELANAVSEAARAAVADPALAPLVKEGAELIIDPEKREQGRELVEKAVAAYKAAQ
B33: d8r1_design_ppi_753_dldesign_0_cycle0_af2pred (protein)
chain: SAEAQAALAGARAAVAGAELLVEVAEETGSQGALRAAKRAAEAAEEAARKAAELGAEEEARELEERAREVRERAEKLE
B34: d8r1_design_ppi_482_dldesign_0_cycle0_af2pred (protein)
chain: STTDEMIEKIAKAAQEAMKLAKEGKYEEAYALLKKMAEEAAKVSESLGALAKGVAEAMKNWIDKYKAEKA
B35: d8r1_design_ppi_637_dldesign_0_cycle1_af2pred (protein)
chain: MTAEAAKAEVRARLEAAGERAAEAAKERGADYEAVLAAARSMAERAAADPDPEAALARGAEALAFLEALEKYYRE
B36: d8r1_design_ppi_345_dldesign_0_cycle1_af2pred (protein)
chain: ATAEATATKIKTGIEKMLKLSKELGKGALINAAAAAKASAKVMDKLLADPSITPAARAALTAARDEAEKAAKEAEAEAKKL
B37: d8r1_design_ppi_1425_dldesign_0_cycle1_af2pred (protein)
chain: SVEERKKRAEAIAKRSRAVARALAAADPARGIALAESAAVSFEKWAELYPEIKEFAEALAAEHRALAAEIRAAA
B38: d8r1_design_ppi_1356_dldesign_0_cycle1_af2pred (protein)
chain: DPELIARTALSAAVMLEKGVAGTPEAALNAADGSALLLESKAESFGSEELKELAKKAKEAAKKIKADPEAGKKALREVAEELKKLAE
B39: d8r1_design_ppi_540_dldesign_0_cycle1_af2pred (protein)
chain: DKKTETILAGMEAASNAAALLKKDPAAGGAYLLAKAKEVGAAVGNAADIVPAAAAAAADPATAAARLREFVSIVVSSVTS

Target: PDL1, Q9NZQ7
Sequence (Q9NZQ7 whole entry): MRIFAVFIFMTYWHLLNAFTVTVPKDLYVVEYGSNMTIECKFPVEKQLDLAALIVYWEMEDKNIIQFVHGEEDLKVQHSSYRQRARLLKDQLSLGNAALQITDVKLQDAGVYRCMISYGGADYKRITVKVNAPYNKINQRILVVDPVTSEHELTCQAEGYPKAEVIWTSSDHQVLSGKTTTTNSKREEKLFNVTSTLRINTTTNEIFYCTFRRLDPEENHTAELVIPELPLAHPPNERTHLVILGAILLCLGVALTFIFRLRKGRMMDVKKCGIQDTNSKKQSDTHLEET

Binder | binding in a display sort
B1 | not found
B2 | binds (active)
B3 | not found
B4 | not found
B5 | not found
B6 | not found
B7 | not found
B8 | not found
B9 | not found
B10 | binds (active)
B11 | not found
B12 | not found
B13 | binds (active)
B14 | not found
B15 | not found
B16 | binds (active)
B17 | binds (active)
B18 | binds (active)
B19 | not found
B20 | not found

Binder | binding in a display sort
B21 | binds (active)
B22 | not found
B23 | not found
B24 | not found
B25 | binds (active)
B26 | binds (active)
B27 | binds (active)
B28 | not found
B29 | not found
B30 | not found
B31 | not found
B32 | not found
B33 | not found
B34 | not found
B35 | not found
B36 | not found
B37 | not found
B38 | not found
B39 | not found
